# Laboratory results from patent US20100081621, “Crystal structure of the catalytic domain of the viral restriction factor APOBEC3G” (published 2010).
# Biological target: APOBEC3G R313E/R320D (Homo sapiens, UniProt Q9HC16 Q9HC16:1-384, R313E,R320D)
# Experiment: FP; 5 mM MgCl2, 37 C
# Conditions: tags: Sf9, pAcG2T; label: internal fluorescein-dT; ssDNA; [15 (fluorescein-dT)]
# Description: Apo3G-DNA binding were monitored by changes in steady state fluorescence depolarization (rotational anisotropy). Reaction mixtures (70 μl), containing an F-labeled DNA ([…]) in buffer (50 mM HEPES, pH 7.3, 1 mM DTT and 5 mM MgCl₂) and varying concentration of 0 to 500 nM Apo3G, were incubated at 37° C. The sequence of the ssDNA is: tta gat gag tgt aa(FdT) gtg ata tat gtg tat. Rotational anisotropy was measured as described previously (Chelico et al., 2006). The fraction of DNA bound to protein was determined as described previously (Bertram et al., 2004).
# Chain of APOBEC3G R313E/R320D (Q9HC16 whole entry R313E/R320D, one chain of several): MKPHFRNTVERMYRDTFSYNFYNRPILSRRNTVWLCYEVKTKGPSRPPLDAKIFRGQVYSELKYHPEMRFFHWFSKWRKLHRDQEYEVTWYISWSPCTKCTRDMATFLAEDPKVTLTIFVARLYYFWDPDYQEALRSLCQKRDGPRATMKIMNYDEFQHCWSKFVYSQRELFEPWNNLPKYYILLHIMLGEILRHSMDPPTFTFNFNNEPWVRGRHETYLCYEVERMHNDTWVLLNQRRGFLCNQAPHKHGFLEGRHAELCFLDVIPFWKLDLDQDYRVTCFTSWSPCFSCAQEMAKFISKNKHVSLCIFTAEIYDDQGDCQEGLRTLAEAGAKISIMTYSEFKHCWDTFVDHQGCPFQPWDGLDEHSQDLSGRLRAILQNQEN
row,Sequence,binding signal
1,TTAGATGAGTGTAATGTGATATATGTGTAT,77 % of wt
